# Assay results taken from PubChem BioAssay (NCI).
# About 79,000 compounds went through this panel and 15% of them were active in at least one assay; those are over-represented in the sample as a whole. Unmarked numbers belong to inactive results. No stated cut-off is given here; in the data, active means growth inhibition above about 70%; inactive means the rest. Where a SMILES comes first, the peptide text is derived from it. Bridges are numbered along the chain shown (N, C = ends). [ ]: non-standard residue; d: D form. The star is where a group is joined. ξ: configuration not given here. NMeY = CN[C@@H](Cc1ccc(O)cc1)C(=O)O; Cbz = O=C(OCc1ccccc1)*; ξA = CC(N)C(=O)O
# Experiment: NCI Yeast Anticancer Drug Screen. Data for the bub3 strain (AID 167)
# Conditions: S. cerevisiae bub3 mutant strain, at 50.0 µM, stronger effect = higher value
# Description: Growth inhibition of yeast strains with defined genetic alterations is measured as a screen for potential anti-cancer activity. Selected strains with alterations in DNA damage repair or cell cycle control were exposed to compounds and growth inhibition was measured relative to vehicle treated controls. The strain used in this assay is bub3
row,Compound,growth inhibition
1,c1ccc2c3nnc(c2c1)SCCCSc1nnc(c2ccccc12)SCCCS3,1.8%
2,O=Cc1c[nH]c2ccccc12,1.85%
3,O=C(O)c1ccc(C(=O)c2ccc(Cl)cc2)cc1,13.6%
4,Clc1cccc(C=NC23CC4CC(CC(C4)C2)C3)c1Cl,-22.6%
5,O=C1CCCc2cc3c(cc21)CC1(Cc2ccccc2C1)C3,36.9%
6,CC(=Nc1cccc2ccccc12)c1c(O)cc(C)oc1=O,16.1%
7,CC(=O)c1cc(Cl)ccc1Cl,-3.05%
8,CCCCCCCCCCCCCCCCN(C)C(=S)c1ccc(OC)cc1,-1%
9,Cc1ccc2ncccc2c1,3.9%
10,CC(=Nc1ccccc1)Nc1ccccc1,4.7%
11,ON1c2ccc3ccccc3c2C=CC1(c1ccccc1)c1ccccc1,16.5%
12,C/C(=N/OC1=CC(=O)CC(C)(C)C1)c1ccccc1,24.1%
13,C/C(=N/NC(=O)NN)c1cccc(O)c1,-4.5%
14,Cc1nnc2n1N=C(c1ccc(-c3ccc([N+](=O)[O-])cc3)o1)CS2,-25.8%
15,Nc1cccc(S(=O)(=O)Nc2ccccc2)c1,0.65%
16,O=C(O)CC(Cc1ccc2c(c1)OCO2)C(=O)O (stereo not given),-54.6%
17,COc1ccc(S(=O)c2coc3ccccc3c2=O)cc1 (stereo not given),28.1%
18,COC(=O)C1C(O)C(C)C(O)C(C)(O)C=C(C)C2=C3C(=C(C)C(=O)c4c(O)c(c(C)c(OC(C)=O)c43)NC(=O)C(C)=C/C=C\C(C)(O)C(O)C(C)C1O)OCO2 (stereo not given),3.85%
19,CC1CC=CCC1(C(=O)O)C(=O)O (stereo not given),-21.6%
20,CCCCON1C[C@@H](O)C(O)[C@@H](O)C1 (stereo not given in full),13.6%

row,Compound,growth inhibition
1,Br[C@H]1CC2CCC1C2 (stereo not given in full),-6.1%
2,CC(C)(C)c1cc(O)c(C(=O)O)cc1O,-3.9%
3,O=C(/C=C/c1ccc(F)c(F)c1)OCCc1ccccc1,40.9%
4,Nc1ccc(Cl)cc1[N+](=O)[O-],-3.9%
5,COC(=O)CC(=O)C=P(c1ccccc1)(c1ccccc1)c1ccccc1,-17.5%
6,COC(=O)CCC(=O)C(CC(=O)OC)C(=O)CCC(=O)NCCc1ccccc1 (stereo not given),-24.2%
7,Oc1cc(O)c2c(-c3c(O)c(-c4ccc(O)c(O)c4)[o+]c4cc(O)cc(O)c34)c(O)c(-c3ccc(O)c(O)c3)[o+]c2c1,22.7%
8,CC(C)(C)C1CCC2c3c([nH]c4ccccc34)C3C(=O)N(c4ccc(C#N)cc4)C(=O)C3C2C1 (stereo not given),38.6%
9,CCOC(=O)C1CSSCC(N)C(=O)N1 (stereo not drawn) (H-Cys-Cys-OEt; disulfide 1-2; configuration not given here),-11.6%
10,CCc1cccc(C(=O)NCCN(C)C)c1[N+](=O)[O-],-11.9%
11,OC1COc2c3ccccc3nn2C1 (stereo not given),7.8%
12,Cc1cc2nc(-c3cc4cc(Cl)cc(Cl)c4oc3=O)[nH]c2cc1C,17.2%
13,C=C(C)C(=O)NC(N)=NC#N,-1.55%
14,O=S(=O)(O)c1cc(O)ccc1O.O=S(=O)(O)c1cc(O)ccc1O.[NH-]C1CCCCC1[NH-].[Pt+2],-0.85%
15,CC(C)N=C(NC#N)NS(=O)(=O)c1cnccc1Nc1ccc(Cl)cc1,-18.1%
16,CCOC(=O)/C(=C/c1ccc(N(CCC#N)CCC#N)cc1C)NC(=O)/C=C/c1ccccc1,-25.4%
17,COc1ccc(C[C@@H](C(=O)N[C@@H](C)C(N)=O)N(C)C(=O)[C@@H]2CCCN2C(=O)[C@H](CC(C)C)NC(=O)C(C)NC(=O)OCc2ccccc2)cc1 (stereo not given in full) (Cbz-[ξA]LP[NMeY](Me)A-NH2),-38.2%
18,COC1CC(NC(C)=O)C2OC(c3ccccc3)OCC2O1 (stereo not given),-3.45%
19,O=C(CCC(=O)C1Cc2ccccc2C1=O)Nc1cccc(C(F)(F)F)c1 (stereo not given),-22.9%
20,COC(=O)C1C2CC3C(C2=O)C31 (stereo not given),20.4%
